From PubChem BioAssay AID1159580 (chemical genetic matrix, 2015)
The whole screen tested about 5,500 compounds, of which about 2,000 (36%) were called active. Not shown: some 18% with an inconclusive outcome. Rule as the data show it: active = normalized growth mostly below about 0.91 (no sharp cut-off); inconclusive = no clear call, values can overlap the other calls; inactive = mostly above about 0.92. Some of the results follow.

Test: chemical genetic growth profiling, strain panel (AID 1159580);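 also: tested at 20 µM; growth read once vehicle control cultures reached saturation at 30 °C; 1 = growth at the plate median or of vehicle wells; lower values mean less growth of the strain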
Settings: S. cerevisiae deletion strains, growth OD
[1] = locus YCL061C, strain MRC1 (second series), active compounds read low
[2] = locus YDR363W, strain ESC2, active compounds read low
[3] = locus YER002W, strain NOP16, active compounds read low
[4] = locus YJR075W, strain HOC1, active compounds read low
[5] = locus YMR307W, strain GAS1, active compounds read low
[6] = locus YNL197C, strain WHI3, active compounds read low
[7] = locus YNL224C, strain SQS1, active compounds read low
[8] = locus YOR083W, strain WHI5 (second series), active compounds read low
[9] = locus YPL241C, strain CIN2, active compounds read low

Measured: normalized growth

CCCN(CCC)[C@H]1CCc2c(F)ccc(O)c2C1
inactive: [1] 1 | [2] 1.01 | [3] 0.998 | locus YGR229C, strain SMI1, active compounds read low 1.02 | [4] 1.01 | [5] 0.993 | [6] 0.979 | [7] 0.995 | [8] 1.01 | [9] 1
active: locus YNL128W, strain TEP1, active compounds read low 0.428

CCCN(CCC)[C@@H]1CCc2c(F)ccc(O)c2C1
inactive: locus YAL013W, strain DEP1, active compounds read low 1.01 | locus YAL040C, strain CLN3, active compounds read low 1.01 | [1] 1.01 | locus YDR150W, strain NUM1, active compounds read low 0.983 | [2] 1.01 | [3] 1 | [4] 1.02 | locus YMR263W, strain SAP30, active compounds read low 1.01 | [5] 1 | [6] 0.992 | [7] 0.999 | [8] 1.01 | locus YPL055C, strain LGE1, active compounds read low 1.01 | [9] 1

CN(C)CC(=O)OC[C@@H](O)[C@@H](O)[C@H](O)[C@@H](O)C(=O)O
inactive: locus YHR030C, strain SLT2, active compounds read low 0.956 | locus YHR079C, strain IRE1, active compounds read low 0.944 | locus YJL095W, strain BCK1, active compounds read low 0.954 | locus YJR066W, strain TOR1, active compounds read low 0.924 | locus YLR113W, strain HOG1, active compounds read low 0.956 | locus YNL183C, strain NPR1, active compounds read low 0.896 | locus YOR231W, strain MKK1, active compounds read low 0.964 | locus YPL256C, strain CLN2, active compounds read low 0.969
